Structures can show the parent of a compound that is named as a salt. ± gives the standard deviation of the averaged measurements. In all, about 2,000 compounds were measured (“relative cell viability vs DMSO, compound + 0.2 uM CuET”: median about 1, lowest 2% from about 0.25 on). Many of the other results were omitted from the sample, so the lowest values are more common in it than they were.
Each compound was assayed on TE10 (assay: relative cell viability vs DMSO, compound + 0.2 uM CuET (fraction); TE10 is an esophageal squamous carcinoma line; higher = less cytotoxic). Details: 2 µM; co-treatment: CuET (bis(diethyldithiocarbamate)copper) 0.2 uM; 48 h.
Procedure: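 TE10 ESCC cells (1,000/well, 384-well plates) were treated with Selleck bioactive library compounds at 2 uM combined with 0.2 uM CuET (copper diethyldithiocarbamate) for 48 h. Viability was read by CellTiter-Glo and expressed relative to DMSO wells. Two technical replicates (A, B).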

SMILES | relative cell viability
CC(=O)Nc1ccccc1 [Acetanilide] | 1.018 ± 0.0034
CC(C)(C)C(=O)Nc1ccc2c(c1)C(=O)C(=O)c1ccccc1-2 | 0.026 ± 0.0042
O=C1c2ccccc2C(=O)c2c1ccc(O)c2O [Alizarin] | 1.1 ± 0.029
COc1ccc(OC)c(C2C(C#N)=C(N)Oc3n[nH]c(-c4ccc5ccccc5c4)c32)c1 (configuration not stated) | 1.06 ± 0.048
CN(c1ccccc1CNc1nc(Nc2ccc3c(c2)CC(=O)N3)ncc1C(F)(F)F)S(C)(=O)=O | 0.709 ± 0.029
Cc1ccc(NC(=O)c2ccc(CN3CCN(C)CC3)cc2)cc1Nc1nccc(-c2cccnc2)n1 [Imatinib Mesylate (STI571)] | 1.43 ± 0.12
Nc1ccccc1NC(=O)c1ccc(CNC(=O)OCc2cccnc2)cc1 [Entinostat (MS-275)] | 0.321 ± 0.033
Cc1ccc(NC(=O)c2ccc(CN3CCN(C)CC3)cc2)cc1Nc1nccc(-c2cccnc2)n1 [Imatinib (STI571)] | 1.05 ± 0.1
Nc1ccccc1NC(=O)c1ccc(CNc2nccc(-c3cccnc3)n2)cc1 [Mocetinostat (MGCD0103)] | 0.249 ± 0.039
O=C1Cc2c([nH]c3ccc(Br)cc23)-c2ncccc2N1 [1-Azakenpaullone] | 1.17 ± 0.11
Cc1ccc(-c2csc(NC(=O)c3ccccc3)n2)c(C)c1 | 1.22 ± 0.19
Cn1c(Nc2ccc(C(F)(F)F)cc2)nc2cc(Oc3ccnc(-c4ncc(C(F)(F)F)[nH]4)c3)ccc21 | 0.847 ± 0.035
CCCc1nc(C)c2c(=O)nc(-c3cc(S(=O)(=O)N4CCN(CC)CC4)ccc3OCC)[nH]n12 [Vardenafil HCl Trihydrate] | 1.1 ± 0.062
O=C(c1ccc(F)cc1)N1CCCC(c2nc(-c3ccc(F)cc3)no2)C1 (configuration not stated) | 1.12 ± 0.22
C=CC(=O)N1CC(=Cc2ccc([N+](=O)[O-])cc2)C(=O)C(=Cc2ccc([N+](=O)[O-])cc2)C1 | 0.126 ± 0.015
CN1C(C(=O)Nc2ccccn2)=C(O)c2ccccc2S1(=O)=O [Piroxicam] | 1.02 ± 0.064
Nc1ccccc1NC(=O)c1cnccn1 | 1.16 ± 0.018
CC(C)Oc1ccc2c(=O)c(-c3ccccc3)coc2c1 [Ipriflavone (Osteofix)] | 0.968 ± 0.056
CCC(=O)OCC(=O)[C@@]1(OC(=O)CC)[C@@H](C)C[C@H]2[C@@H]3CCC4=CC(=O)C=C[C@]4(C)[C@@]3(F)[C@@H](O)C[C@@]21C [Betamethasone Dipropionate] | 1.05 ± 0.052
CC(C)(C)c1ccc(S(=O)(=O)/C=C/C#N)cc1 | 0.107 ± 0.0014
Cc1ccc(S(=O)(=O)C=CC#N)cc1 | 0.101 ± 0.0039
Cc1cc(C)c(-c2csc(NC(=O)c3ccccc3)n2)c(C)c1 | 1.17 ± 0.069
O=C(NO)c1ccc(CC(=O)N(CCO)c2ccccc2)cc1 | 1.056 ± 0.0057
O=C1NC(=NCc2cccs2)S/C1=C\c1ccc2ncccc2c1 | 1.12 ± 0.078
CC(Oc1cc(-c2cnn(C3CCNCC3)c2)cnc1N)c1c(Cl)ccc(F)c1Cl [(S)-crizotinib] | 1.12 ± 0.028
CC(C)(C)C(=O)OCOP(=O)(COCCn1cnc2c(N)ncnc21)OCOC(=O)C(C)(C)C [Adefovir Dipivoxil] | 1.02 ± 0.035

SMILES | relative cell viability
Cc1cc(Nc2cc(CN3CCOCC3)c3nc(C)c(Cc4ccc(Cl)cc4F)n3n2)n[nH]1 | 0.92 ± 0.046
O=C1C(c2c(O)[nH]c3ccccc23)=Nc2ccccc21 [Indirubin] | 0.978 ± 0.15
CC(C)C[C@H](NC(=O)CNC(=O)c1cc(Cl)ccc1Cl)B1OC(=O)CC(CC(=O)O)(C(=O)O)O1 (some centres not stated) | 0.818 ± 0.048
O=C1N=C(O)NC1(c1ccccc1)c1ccccc1 [Phenytoin sodium] | 0.961 ± 0.045
CCN(CC)CCNC(=O)c1ccc(N)cc1 [Procainamide HCl] | 0.957 ± 0.026
CCN(CC)Cc1ccc2cc(COC(=O)Nc3ccc(C(=O)NO)cc3)ccc2c1 [Givinostat (ITF2357)] | 0.192 ± 0.018
COc1ccc(Cn2ccc3ccc(C(=O)NO)cc32)cc1 | 0.685 ± 0.085
C=CC(=O)N1CCN(C(=O)CNc2cc(I)c(Cl)cc2O)CC1 [K-Ras(G12C) inhibitor 12] | 1.06 ± 0.13
C=CC(C)(C)c1cc(C=CC(=O)c2ccc(O)cc2)c(OC)cc1O [Licochalcone A] | 1.008 ± 0.0053
CN1CC[C@@H](c2c(O)cc(O)c3c(=O)cc(-c4ccccc4Cl)oc23)[C@@H]1CO | 0.7 ± 0.044
CNC(=O)c1c(F)cccc1Nc1nc(Nc2cc3c(cc2OC)CCN3C(=O)CN(C)C)nc2[nH]ccc12 | 1.06 ± 0.1
CC1(C)O[C@@H]2C[C@H]3[C@@H]4CCC5=CC(=O)CC[C@]5(C)[C@@]4(F)[C@@H](O)C[C@]3(C)[C@]2(C(=O)CCl)O1 [Halcinonide] | 0.905 ± 0.0084
NC(=O)c1ccc(-c2nc(-c3ccc4c(c3)OCCO4)c(-c3ccccn3)[nH]2)cc1 | 0.996 ± 0.12
CC(C)N(CCC(=O)c1ccc2ccccc2c1)Cc1ccccc1 | 0.1814 ± 0.0002
C/C(=C\C(=O)Nc1ccccc1C(=O)O)c1ccc2ccccc2c1 | 1.14 ± 0.058
CC(COc1ccccc1)N(CCCl)Cc1ccccc1 (configuration not stated) [Phenoxybenzamine HCl] | 1.07 ± 0.07
Cn1cc(-c2ccc3c(c2)CCN3C(=O)Cc2cccc(C(F)(F)F)c2)c2c(N)ncnc21 | 0.897 ± 0.087
CN(C)CCN1C(=O)c2cccc3cc(N)cc(c23)C1=O [Amonafide] | 1.042 ± 0.0065
COc1ccc(C2=NC(c3ccc(Cl)cc3)C(c3ccc(Cl)cc3)N2C(=O)N2CCNC(=O)C2)c(OC(C)C)c1 (configuration not stated) [Nutlin-3a] | 1.149 ± 0.0057
COc1ccc(C2=NC(c3ccc(Cl)cc3)C(c3ccc(Cl)cc3)N2C(=O)N2CCNC(=O)C2)c(OC(C)C)c1 (configuration not stated) [Nutlin-3b] | 1.17 ± 0.094
O=C(Oc1cc(S(=O)(=O)c2ccccc2)ccc1[N+](=O)[O-])c1ccc(Cl)cc1 | 1.04 ± 0.07
COc1cc(-c2cc(-c3ccc(N4CCNCC4)cc3)cnc2C)cc(OC)c1OC | 0.87 ± 0.053
Nc1ccc(-c2ccc3ncc4ccc(=O)n(-c5cccc(C(F)(F)F)c5)c4c3c2)cn1 [Torin 2] | 0.569 ± 0.16
COc1ccc(-c2ccc3ncc4c(c3c2)n(-c2ccc(N3CCNCC3)c(C(F)(F)F)c2)c(=O)n4C)cn1 | 0.104 ± 0.0046
Cc1c(NC(=O)c2ccc(C(C)(C)C)cc2)cccc1-c1cn(C)c(=O)c(Nc2ccc(C(=O)N3CCOCC3)cc2)n1 | 1.04 ± 0.046
Cc1ccccc1C(=O)Nc1ccc(C(=O)N2CCCC(O)c3cc(Cl)ccc32)c(C)c1 (configuration not stated) [Tolvaptan] | 1.05 ± 0.075

SMILES | relative cell viability
CNCc1ccc(-c2[nH]c3cc(F)cc4c3c2CCNC4=O)cc1 | 1.3 ± 0.098
C=C(C)[C@@H]1CC[C@]2(C(=O)O)CC[C@]3(C)[C@H](CC[C@@H]4[C@@]5(C)CC[C@H](O)C(C)(C)[C@@H]5CC[C@]43C)[C@@H]12 [Betulinic acid] | 0.945 ± 0.13
O=[N+]([O-])c1ccc2c(c1)S(=O)(=O)C=C2 [Stattic] | 0.204 ± 0.018
CS(=O)(=O)Nc1ccc([N+](=O)[O-])cc1Oc1ccccc1 [Nimesulide] | 1.08 ± 0.044
CC(C)=CCCC(C)(OC1OC(COC2OCC(O)C(O)C2O)C(O)C(O)C1O)C1CCC2(C)C1C(O)CC1C3(C)CCC(OC4OC(CO)C(O)C(O)C4O)C(C)(C)C3CCC12C (configuration not stated) [Gynostemma Extract] | 1.04 ± 0.076
COC(=O)CCSCc1ccc(-c2onc(C)c2NC(=O)OC(C)c2ccccc2Cl)cc1 (configuration not stated) | 0.919 ± 0.024
CCCCN1CCCCC1C(=O)Nc1c(C)cccc1C (configuration not stated) [Bupivacaine HCl] | 1.03 ± 0.16
CCN=C1N[C@@H]2[C@@H](O)[C@H](O)[C@@H](CO)O[C@@H]2S1 [Thiamet G] | 1.16 ± 0.065
CN1CCc2c(c3ccccc3n2Cc2ccc(C(=O)NO)cc2)C1 [Tubastatin A] | 1.375 ± 0.0024
Cn1cc(CNCC2CCN(c3ncc(C(=O)NO)cn3)CC2)c2ccccc21 | 0.171 ± 0.017
COc1cc(C(=O)NS(=O)(=O)c2ccccc2C)ccc1Cc1cn(C)c2ccc(NC(=O)OC3CCCC3)cc12 [Zafirlukast] | 1.08 ± 0.019
CN1CCc2c(c3ccccc3n2Cc2ccc(C(=O)NO)cc2)C1 [Tubastatin A HCl] | 0.979 ± 0.011
CCCCCCCCCCCCCCCC(=O)OCC(O)C1OC(=O)C(O)=C1O [L-Ascorbyl 6-palmitate] | 1.02 ± 0.04
C[C@@H]1[C@H](O)[C@@H](C)/C=C/C=C/C=C/C=C/C=C/C=C/C=C/[C@H](O[C@@H]2O[C@H](C)[C@@H](O)[C@H](N)[C@@H]2O)C[C@@H]2O[C@](O)(C[C@@H](O)C[C@@H](O)[C@H](O)CC[C@@H](O)C[C@@H](O)CC(=O)O[C@H]1C)C[C@H](O)[C@H]2C(=O)O [Amphotericin B] | 1.13 ± 0.11
COc1c/c(=C2\C=c3ccccc3=N2)[nH]/c1=C\c1[nH]c(C)cc1C [Obatoclax Mesylate (GX15-070)] | 0.354 ± 0.035
Brc1ccc(C2CN3CCSC3=N2)cc1 (single isomer, unassigned; (-)) [(-)-p-Bromotetramisole Oxalate] | 1.33 ± 0.11
Cc1cc(=O)oc2c(C=O)c(O)ccc12 | 1.24 ± 0.086
CN(NC(=O)CC(=O)NN(C)C(=S)c1ccccc1)C(=S)c1ccccc1 [Elesclomol (STA-4783)] | 0.0573 ± 0.0087
O=C(O)CCNC(=O)c1ccccc1 [Betamipron] | 1.014 ± 0.0048
O=C(O)c1ccccc1 [Benzoic Acid] | 1.1 ± 0.072
O=C(Nc1ccc2c(O)cc(S(=O)(=O)O)cc2c1)Nc1ccc2c(O)cc(S(=O)(=O)O)cc2c1 | 1.04 ± 0.058
COc1ccc(Oc2cc(C)c(-c3csc(NC(=O)c4ccncc4)n3)c(C)c2)cc1 | 0.89 ± 0.15
O=C(/C=C/c1ccc(O)c(O)c1)O[C@@H]1C[C@](O)(C(=O)O)C[C@@H](O)[C@H]1O [Chlorogenic Acid] | 1.1 ± 0.11
CC1(C)S[C@@H]2[C@H](NC(=O)[C@H](N)c3ccc(O)cc3)C(=O)N2[C@H]1C(=O)O [Amoxicillin] | 0.42 ± 0.49
CC1(C)S[C@@H]2[C@H](NC(=O)[C@H](N)c3ccc(O)cc3)C(=O)N2[C@H]1C(=O)O [Amoxicillin Sodium] | 1.06 ± 0.069

Source: the supplement of paper PMC10670038
